Assay [1] can be described thus: Cellular Toxicity (caspase-3) Mesangial (AID 660).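 Also: cells exposed to compound for 16 h before the caspase read.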 The following applies: mesangial cells, normalized: DMSO 0%, 100 µM tamoxifen 100%; at 91.7 µM (top of the series). The essentials: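 Human renal glomerular mesangial cells (1000/well) were treated with compounds for 16 h at 37 °C in complete medium, then caspase 3/7 activity was read by Caspase-Glo luminescence. Data were normalized to DMSO and 100 uM tamoxifen; AC50 from Hill fits.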

Assay [2] is described as follows: Cellular Toxicity (caspase-3) SK-N-SH (AID 661).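 Also: 0% = DMSO basal and 100% = 10 µM staurosporine.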 The essentials:
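SK-N-SH human neuroblastoma cells (1500/well) were treated with compounds for 16 hr at 37 °C in complete medium; caspase 3/7 activity was read by Caspase-Glo luminescence. AC50 came from Hill fits of data normalized to DMSO and 10 uM staurosporine.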

The nature of assay [3]: Cellular Toxicity (caspase-3) H-4-II-E (AID 663).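 Also: cells exposed to compound for 16 hr before readout.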 The following applies: H-4-II-E rat hepatoma, scaled: DMSO 0%, 100 µM tamoxifen 100%; at 92.2 µM (top of the series). A digest of the protocol:
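Apoptosis induction is scored as increased luminescence from caspase 3/7 substrate cleavage in rat hepatoma H-4-II-E cells exposed to compound for 16 hr. Activity is scaled between DMSO and 100 uM tamoxifen.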

A short description of assay [4]: Cellular Toxicity (caspase-3) Hek293 (AID 664).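 Also: cells exposed to compound for 16 h at 37 °C before readout.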 The following applies: HEK293 caspase-3 activation, DMSO = 0%, 100 µM tamoxifen = 100%; at 92.2 µM (top of the series). A digest of the protocol: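 HEK293 cells were exposed to compounds in complete medium for 16 hr at 37 °C, then caspase-3/7 activity was read by Caspase-Glo 3/7 luminescence after 20 min at room temperature. Data normalized to DMSO and 100 uM tamoxifen; AC50 from Hill fits.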

Assay [5] in a line: Cellular Toxicity (caspase-3) N2a (AID 665).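 Also: compound exposure lasted 16 h at 37 °C before readout.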 A digest of the protocol: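 Mouse N2a neuroblastoma cells (1500/well) were treated with compounds for 16 h at 37 °C, then caspase-3/7 activity was read by Caspase-Glo luminescence after 1 h at room temperature. Data were normalized to DMSO and 10 uM staurosporine; AC50 from Hill fits.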
A short description of assay [6]: Cellular Toxicity (caspase-3) Renal Proximal Tubule (AID 667).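 Also: cells exposed to compound for 16 hours at 37 °C before detection; 0% = DMSO basal and 100% = 10 µM staurosporine.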 The following applies: Potency: caspase-3 activation. The essentials: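 In qHTS format, rat primary proximal tubule cells seeded at 1000 per well are exposed to compounds for 16 hours at 37 °C. An increase in Caspase-Glo 3/7 luminescence indicates caspase activation.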
Assay [7] concerns the target Cytochrome P450 3A4 (Homo sapiens) (UniProt P08684). Nature of the assay: qHTS Assay for Inhibitors and Substrates of Cytochrome P450 3A4 (AID 884). Also: % is scaled to controls: 0 for no effect and ±100 for the full control effect; nearly all actives have a fitted effect of over 50% in size. The essentials:
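20 nM human CYP3A4 with 25 uM Luciferin-PPXE (at KM) in 200 mM KPO4, preincubated 10 min with compound; NADPH regeneration started a 60 min RT reaction. Luciferin detected by luminescence, normalized to 57 uM ketoconazole as full inhibition.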
On the technique in general: qHTS replaces the single test concentration by a dilution series.

Assay [8] can be described thus: Cell Viability - LYMP2-001 (AID 921). Also: nearly all actives have a fitted effect of over 70% in size. Also: potency is read from the fitted curve at half-maximal effect. A digest of the protocol: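 qHTS, 1536-well; lymphoblastoid cells, 24 hr compound, 37 C; ATP by CellTiter-Glo, 30 min RT; luminescence; Hill-fit AC50.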
Assay [9] is described as follows: MultiTox-Fluor Cytotoxicity Assay - LYMP1-001 - Dead Cells (AID 946). A digest of the protocol:
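Seed 2500 LYMP1-001 cells/well, incubate 5 hr at 37 C; add compound, 16 hr at 37 C; add MultiTox-Fluor reagent, 60 min RT; read dead-cell fluorescence Ex/Em=485/520. Normalize to DMSO and 15 uM tetraoctylammonium bromide.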

The nature of assay [10]: MultiTox-Fluor Cytotoxicity Assay - LYMP1-001 - Live Cells (AID 947).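 Also: 0% = DMSO only and full inhibition = tetraoctylammonium bromide control.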
The nature of assay [11]: Cell Viability - LYMP1-002 - Assay at 16 hr (AID 948).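 Also: 0% = DMSO alone and full effect = 92 µM tetraoctylammonium bromide.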 A digest of the protocol: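 Acute cytotoxicity is scored as a concentration-dependent fall in intracellular ATP in a human lymphoblastoid line (LYMP1-002) after 16 hr compound exposure at 37 C, measured by luciferase luminescence.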
Assay [12] is described as follows: MultiTox-Fluor Cytotoxicity Assay - LYMP1-002 - Live Cells (AID 955). Also: % is scaled to controls: 0 for no effect and ±100 for the full control effect. A digest of the protocol: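 Human lymphoblastoid LYMP1-002 cells, 2500/well in complete medium, rested 5 hr at 37 C, then exposed to compounds for 16 hr at 37 C. Live-cell protease cleavage of GF-AFC read by fluorescence (Ex/Em 405/510) after 60 min at room temperature; AC50 from Hill fits.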

A short description of assay [13]: MultiTox-Fluor Cytotoxicity Assay - LYMP1-002 - Dead Cells (AID 960). Also: nearly all actives have a fitted effect of over 60% in size. A digest of the protocol: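 Human lymphoblastoid cells (LYMP1-002), 2500/well in complete medium, were exposed to compounds for 16 hr at 37 C. Dead-cell protease activity was read as bis-AAF-R110 fluorescence (Ex/Em 485/520), normalized to DMSO and 15 uM tetraoctylammonium bromide; AC50 from Hill fits.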

A short description of assay [14]: MultiTox-Fluor Cytotoxicity Assay - LYMP1-003 - Dead Cells (AID 961). Also: nearly all actives have a fitted effect of over 70% in size. A digest of the protocol:
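LYMP1-003 lymphoblastoid, 2500 cells/well, 5 hr settle then 16 hr cpd at 37 C; MultiTox-Fluor reagent 60 min RT; Ex/Em 485/520 dead-cell signal; norm. DMSO = 0%, 15 uM tetraoctylammonium bromide = 100%; Hill AC50.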

Assay [15] can be described thus: MultiTox-Fluor Cytotoxicity Assay - LYMP1-003 - Live Cells (AID 962).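 Also: 0% = DMSO only and full loss = 92 µM tetraoctylammonium bromide; cytotoxic hits lower the live-cell protease signal.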 The essentials:
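LYMP1-003 human lymphoblastoid cells (2500/well) in complete medium were preincubated 5 hr at 37 C, then exposed to compounds for 16 hr at 37 C. Live-cell protease cleavage of GF-AFC read by fluorescence (Ex/Em 405/510); AC50 from Hill fits.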

The nature of assay [16]: Cell Viability - LYMP1-003 - Assay at 24 hr (AID 963).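 Also: plate controls were DMSO only for no effect and tetraoctylammonium bromide positive control for full effect.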 A digest of the protocol: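 Human lymphoblastoid LYMP1-003 cells (2500/well) were rested 5 hr at 37 C, then exposed to compounds in complete medium for 24 hr at 37 C. Cellular ATP was quantified by CellTiter-Glo luminescence, and AC50 values came from Hill fits of concentration-response data.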
Assay [17] can be described thus: Cell Viability - LYMP2-003 (AID 965).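 Also: cells exposed to compounds for 24 h before reading; 0% = DMSO only and full effect = 92 µM tetraoctylammonium bromide; nearly all actives have a fitted effect of over 50% in size.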 A digest of the protocol: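 Acute cytotoxicity is scored as a concentration-dependent drop in intracellular ATP, measured by luciferase luminescence in human lymphoblastoid cells treated for 24 hours at 37 C. AC50 values derive from Hill-equation modelling.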
Assay [18] can be described thus: Cell Viability - LYMP1-003 - Assay at 40 hr (AID 964). Also: % is scaled to controls: 0 for no effect and ±100 for the full control effect; nearly all actives have a fitted effect of over 60% in size. A digest of the protocol:
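Human lymphoblastoid LYMP1-003 cells, 2500/well in complete medium, rested 5 hr at 37 C, then exposed to compounds for 40 hr at 37 C. Viability read as intracellular ATP by CellTiter-Glo luminescence; AC50 from Hill fits of concentration-response data.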

A short description of assay [19]: Cellular Toxicity (caspase-3) NIH 3T3 (AID 666).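 Also: caspase signal read after 16 h compound exposure; 0% = DMSO basal and 100% = 100 µM tamoxifen stimulation.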 A digest of the protocol:
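Mouse NIH 3T3 fibroblasts (1000 cells/well) were treated with compound for 16 hr at 37°C in complete medium; caspase-3/7 activity was read by Caspase-Glo luminescence. Normalized to DMSO and 100 uM tamoxifen; AC50 from Hill fits.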

Molecules are shown by their SMILES. A number with no mark means an inactive call. Records with an inconclusive call do not appear. Calls of active or inactive are those of the source. Calls follow the shape of the dose curve; as a rule, active = well fitted curve in the direction sought with a large enough effect; inconclusive = small, poorly fitted or top-dose-only effect, or another doubt; inactive = no such curve, though single readings can be large; an effect the other way counts as inactive or inconclusive.

Cytochrome P450 3A4 (Homo sapiens), sequence (P08684 whole entry, looked up): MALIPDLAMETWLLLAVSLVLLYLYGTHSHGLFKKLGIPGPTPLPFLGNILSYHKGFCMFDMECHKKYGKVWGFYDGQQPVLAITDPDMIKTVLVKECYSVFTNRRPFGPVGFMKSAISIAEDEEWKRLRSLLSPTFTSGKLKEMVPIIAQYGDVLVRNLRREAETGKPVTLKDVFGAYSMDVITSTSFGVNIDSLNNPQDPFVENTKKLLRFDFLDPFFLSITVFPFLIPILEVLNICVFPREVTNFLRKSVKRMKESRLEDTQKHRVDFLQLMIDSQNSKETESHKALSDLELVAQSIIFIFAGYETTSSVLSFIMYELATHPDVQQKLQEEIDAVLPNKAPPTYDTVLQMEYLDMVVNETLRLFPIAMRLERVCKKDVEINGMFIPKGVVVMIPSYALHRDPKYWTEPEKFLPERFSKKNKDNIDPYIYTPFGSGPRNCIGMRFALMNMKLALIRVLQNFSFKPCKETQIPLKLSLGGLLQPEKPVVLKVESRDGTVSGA

In the case of `Cc1ccc2ncccc2c1`, the values for the caspase-3 activation in [1], in [3] and in [4] were 0.979%, 0.47% and 0.475%, respectively. In addition, the outcome in [2], in assay [5], in assay [9], in assay [10], in assay [11] and in [12] was inactive. For the same molecule, the result in assay [13] was inactive. Further, the Potency entry in [6], in [7], in assay [8], in assay [14], in assay [15] and in [16] was “inactive” each time. Moreover, the Potency result in [17] is “inactive”.

Regarding `CC(C)=CCC/C(C)=C/C=O`, the caspase-3 activation in assay [1] is 0.108%; in [3] it was 0.873%; in assay [4] it was -2.02%. Further, the molecule was classed as inactive in assay [2], in [5], in assay [9], in assay [10], in [11] and in assay [12]. For the same molecule, the outcome in [13] was inactive. The Potency result in [6], in assay [7], in [8], in assay [14], in assay [15] and in [16] was “inactive” in each case. In addition, the Potency result in assay [18] and in assay [17] was “inactive” in each case.

For `CNc1ccccc1`, the caspase-3 activation is 1.7% in assay [1], 0.262% in assay [3] and -1.03% in assay [4]. In addition, the molecule was classed as inactive in assay [2], in assay [5], in assay [9], in assay [10], in assay [12] and in [13]. The Potency result in [6], in assay [7], in assay [8], in assay [14], in assay [15] and in assay [16] was “inactive” throughout. Also, the Potency entry in [18] and in assay [17] was “inactive” throughout.

For `C=CCOC(=O)COCCC(C)C`, the figures for the caspase-3 activation in assay [1], in [3] and in [4] were -0.0239%, -0.913% and -2.01%, respectively. Further, the molecule was called inactive in assay [2], in [5], in assay [9], in assay [10], in [11] and in assay [12]. The outcome in [13] was inactive. The Potency result in assay [6], in assay [7], in assay [8], in assay [14], in assay [15] and in assay [18] was “inactive” each time. Further, in [17], the Potency entry was “inactive”.

`O=C(O)c1ccccc1Cl`: the caspase-3 activation was -0.834% in assay [1], 0.73% in assay [3] and -0.14% in assay [4]. In addition, the molecule was called inactive in [2], in [5], in assay [9], in assay [11], in assay [12] and in [13]. Moreover, the Potency result in assay [6], in assay [7], in assay [8], in [14], in assay [15] and in assay [16] was “inactive” throughout. Further, the Potency entry in assay [18] and in [17] was “inactive” throughout.

For the molecule `O=[N+]([O-])c1cccc(Cl)c1`, the results for the caspase-3 activation in assay [1], in assay [3] and in assay [4] were -0.653%, 0.41% and -2.38%, respectively. Moreover, the molecule was called inactive in [2], in assay [5], in assay [9], in assay [10], in [11] and in [12]. In assay [13], the molecule was called inactive. The Potency result in assay [6], in assay [7], in [8], in [14], in assay [15] and in assay [16] was “inactive” in each case. The Potency result in [18] and in assay [17] was “inactive” throughout.

`CCCCC/C=C/C=C/C=O`: the caspase-3 activation in assay [1] was 0.621%; in assay [4], 163% (active). The call in assay [2], in [5], in [19], in assay [9], in assay [10] and in assay [12] was inactive. The Potency entry in assay [6], in assay [7], in assay [14], in assay [15], in assay [16] and in [18] was “inactive” throughout. Moreover, in assay [8], the Potency is 50.1 µM (active).
